In PubChem BioAssay AID1159580 (chemical genetic matrix, 2015):
Among all 5,500 compounds or so, about 2,000 (36%) were called active. Not shown: some 18% with an inconclusive outcome. No stated cut-off is given here; in the data, active means normalized growth mostly below about 0.91 (no sharp cut-off); inconclusive means no clear call, values can overlap the other calls; inactive means mostly above about 0.92. This is one part of the list.

Assay: chemical genetic growth profiling, strain panel (AID 1159580);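 further: tested at 20 µM; growth read once vehicle control cultures reached saturation at 30 °C; 1 = growth at the plate median or of vehicle wells; lower values mean less growth of the strain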
Details: S. cerevisiae deletion strains, growth OD

Measured: normalized growth

CCOC(=O)C(=O)C1(C(=O)OCC)Oc2cc(OC)cc(OC)c2C(=O)C1c1ccccc1 (stereo not given)
active: locus YBR021W, strain FUR4, hits give low values 0.818 | locus YGL167C, strain pmr1, hits give low values 0.911 | locus YJL129C, strain trk1, hits give low values 0.862 | locus YKR091W, strain srl3, hits give low values 0.929 | locus YLR330W, strain CHS5, hits give low values 0.906 | locus YLR418C, strain cdc73, hits give low values 0.804 | locus YNL071W, strain lat1, hits give low values 0.915 | locus YNL307C, strain MCK1, hits give low values 0.888 | locus YOR290C, strain snf2, hits give low values 0.863
inactive: locus YAL021C, strain ccr4, hits give low values 0.981 | locus YAL026C, strain drs2, hits give low values 0.96 | locus YAL030W, strain snc1, hits give low values 0.96 | locus YBL061C, strain skt5, hits give low values 0.951 | locus YBR009C, strain hhf1, hits give low values 0.908 | locus YBR023C, strain chs3, hits give low values 0.954 | locus YBR171W, strain sec66, hits give low values 0.939 | locus YBR229C, strain ROT2, hits give low values 0.986 | locus YBR231C, strain swc5, hits give low values 0.961 | locus YBR279W, strain paf1, hits give low values 0.965 | locus YCL011C, strain gbp2, hits give low values 0.925 | locus YCL016C, strain dcc1, hits give low values 0.972 | locus YCL029C, strain bik1, hits give low values 0.989 | locus YCL061C, strain MRC1, hits give low values 0.938 | locus YCL069W, strain vba3, hits give low values 0.96 | locus YCR088W, strain abp1, hits give low values 0.967 | locus YDL005C, strain med2, hits give low values 0.961 | locus YDL035C, strain GPR1, hits give low values 0.967 | locus YDL040C, strain nat1, hits give low values 0.961 | locus YDL074C, strain BRE1, hits give low values 0.913 | locus YDL101C, strain DUN1, hits give low values 0.959 | locus YDL185W, strain tfp1, hits give low values 0.969 | locus YDL192W, strain arf1, hits give low values 0.945 | locus YDR001C, strain nth1, hits give low values 0.947 | locus YDR069C, strain doa4, hits give low values 0.967 | locus YDR101C, strain arx1, hits give low values 0.955 | locus YDR137W, strain rgp1, hits give low values 0.904 | locus YDR159W, strain sac3, hits give low values 0.928 | locus YDR162C, strain NBP2, hits give low values 0.987 | locus YDR195W, strain ref2 1.01 | locus YDR297W, strain sur2, hits give low values 0.949 | locus YDR318W, strain mcm21, hits give low values 0.936 | locus YDR334W, strain swr1, hits give low values 0.965 | locus YDR335W, strain msn5, hits give low values 0.971 | locus YDR388W, hits give low values 0.968 | locus YDR392W, strain spt3, hits give low values 0.767 | locus YDR502C, strain sam2, hits give low values 0.928 | locus YEL003W, strain gim4, hits give low values 0.948 | locus YEL037C, strain rad23, hits give low values 0.964 | locus YEL061C, strain CIN8 (second series), hits give low values 0.929 | locus YEL061C, strain CIN8, hits give low values 0.99 | locus YER015W, strain faa2, hits give low values 0.952 | locus YER016W, strain bim1, hits give low values 0.976 | locus YER110C, hits give low values 0.953 | locus YER111C, strain swi4, hits give low values 0.946 | locus YER155C, strain BEM2 (second series), hits give low values 0.875 | locus YER155C, strain BEM2, hits give low values 0.966 | locus YER167W, strain BCK2, hits give low values 0.97 | locus YFR010W, strain ubp6, hits give low values 0.956 | locus YGL078C, strain dbp3, hits give low values 0.938 | locus YGL086W, strain mad1, hits give low values 0.942 | locus YGL173C, strain kem1, hits give low values 0.947 | locus YGL227W, strain vid30, hits give low values 0.926 | locus YGL240W, strain doc1, hits give low values 0.911 | locus YGL248W, strain PDE1, hits give low values 0.945 | locus YGL253W, strain hxk2, hits give low values 0.972 | locus YGR135W, strain pre9, hits give low values 0.915 | locus YGR252W, strain gcn5, hits give low values 0.791 | locus YHR013C, strain ard1, hits give low values 0.95 | locus YHR027C, strain rpn1, hits give low values 0.987 | locus YHR030C, strain SLT2, hits give low values 0.993 | locus YHR079C, strain IRE1 (second series), hits give low values 0.961 | locus YHR094C, strain hxt1, hits give low values 0.951 | locus YHR129C, strain ARP1, hits give low values 0.966 | locus YHR142W, strain chs7, hits give low values 0.95 | locus YHR200W, strain rpn10, hits give low values 0.942 | locus YIL066C, strain RNR3, hits give low values 0.983 | locus YIL073C, strain SPO22, hits give low values 0.929 | locus YIL125W, strain kgd1, hits give low values 0.971 | locus YIR030C, strain dcg1, hits give low values 0.962 | locus YJL092W, strain hpr5, hits give low values 0.941 | locus YJL095W, strain BCK1 (second series), hits give low values 0.973 | locus YJL095W, strain BCK1, hits give low values 0.907 | locus YJL115W, strain asf1, hits give low values 0.979 | locus YJL134W, strain LCB3, hits give low values 0.989 | locus YJL154C, strain vps35, hits give low values 0.968 | locus YJL164C, strain tpk1, hits give low values 0.95 | locus YJL166W, strain qcr8, hits give low values 0.926 | locus YJL168C, strain set2, hits give low values 0.966 | locus YJL187C, strain SWE1 (second series), hits give low values 0.948 | locus YJL187C, strain SWE1, hits give low values 0.953 | locus YJR043C, strain POL32, hits give low values 0.998 | locus YKL009W, strain mrt4, hits give low values 0.899 | locus YKL068W, hits give low values 0.955 | locus YKL085W, strain MDH1 (second series), hits give low values 0.959 | locus YKL085W, strain MDH1, hits give low values 0.959 | locus YKL160W, strain elf1, hits give low values 0.966 | locus YKL190W, strain CNB1, hits give low values 0.989 | locus YKR001C, strain vps1, hits give low values 0.958 | locus YKR026C, strain gcn3, hits give low values 0.932 | locus YLL001W, strain dnm1, hits give low values 0.964 | locus YLL026W, hits give low values 0.969 | locus YLL041C, strain sdh2, hits give low values 0.966 | locus YLR027C, strain aat2, hits give low values 0.95 | locus YLR039C, strain RIC1, hits give low values 0.983 | locus YLR058C, strain SHM2, hits give low values 0.959 | locus YLR102C, strain apc9, hits give low values 0.962 | locus YLR221C, strain rsa3, hits give low values 0.91 | locus YLR258W, strain gsy2, hits give low values 0.959 | locus YLR262C, strain YPT6 (second series), hits give low values 0.906 | locus YLR262C, strain YPT6, hits give low values 0.978 | locus YLR268W, strain sec22, hits give low values 0.955 | locus YLR320W, strain mms22, hits give low values 0.889 | locus YLR342W, strain FKS1, hits give low values 0.919 | locus YLR357W, strain rsc2, hits give low values 0.916 | locus YLR370C, strain arc18, hits give low values 0.938 | locus YLR371W, strain rom2, hits give low values 0.962 | locus YLR384C, strain iki3, hits give low values 0.95 | locus YML016C, strain PPZ1, hits give low values 0.989 | locus YML032C, strain rad52, hits give low values 0.961 | locus YML120C, strain ndi1, hits give low values 0.919 | locus YML124C, strain tub3, hits give low values 0.94 | locus YMR058W, strain fet3, hits give low values 0.946 | locus YMR078C, strain ctf18, hits give low values 0.94 | locus YMR125W, strain sto1, hits give low values 0.979 | locus YMR129W, hits give low values 0.936 | locus YMR205C, strain PFK2, hits give low values 0.877 | locus YMR223W, strain ubp8, hits give low values 0.949 | locus YMR231W, strain pep5, hits give low values 0.988 | locus YMR307W, strain GAS1, hits give low values 0.949 | locus YNL067W, strain RPL9B, hits give low values 0.965 | locus YNL153C, strain GIM3, hits give low values 0.986 | locus YNL209W, strain ssb2, hits give low values 0.972 | locus YNL233W, strain BNI4, hits give low values 0.917 | locus YNL248C, strain rpa49, hits give low values 0.986 | locus YNL250W, strain rad50, hits give low values 0.96 | locus YNL271C, strain bni1, hits give low values 0.976 | locus YNL298W, strain CLA4, hits give low values 0.965 | locus YNL322C, strain KRE1 (second series), hits give low values 0.948 | locus YNL322C, strain KRE1, hits give low values 0.983 | locus YNR049C, strain mso1, hits give low values 0.966 | locus YNR052C, strain pop2, hits give low values 0.985 | locus YOL012C, strain htz1 1.05 | locus YOL147C, strain pex11, hits give low values 0.94 | locus YOR001W, strain rrp6, hits give low values 0.987 | locus YOR061W, strain CKA2, hits give low values 1 | locus YOR069W, strain VPS5, hits give low values 0.979 | locus YOR070C, strain gyp1, hits give low values 0.968 | locus YOR080W, strain dia2, hits give low values 0.965 | locus YOR083W, strain WHI5, hits give low values 0.956 | locus YOR106W, strain vam3, hits give low values 0.974 | locus YOR136W, strain idh2, hits give low values 0.962 | locus YOR144C, strain elg1, hits give low values 0.959 | locus YOR184W, strain ser1, hits give low values 0.876 | locus YOR265W, strain rbl2, hits give low values 0.964 | locus YOR270C, strain vph1, hits give low values 0.878 | locus YOR316C, strain cot1, hits give low values 0.963 | locus YPL051W, strain arl3, hits give low values 0.984 | locus YPL078C, strain atp4, hits give low values 0.964 | locus YPL106C, strain sse1, hits give low values 0.943 | locus YPL240C, strain hsp82, hits give low values 0.968 | locus YPR119W, strain clb2, hits give low values 0.946 | locus YPR141C, strain kar3, hits give low values 0.951 | locus YPR163C, strain tif3, hits give low values 0.97 | locus YPR167C, strain met16, hits give low values 0.929 | strain wtn01, hits give low values 0.945
